Measured values as given in PubChem BioAssay (NCI).
Compounds without any hit were thinned out: in the full panel of roughly 79,000, 15% have a hit. Rule as the data show it: active = growth inhibition above about 70%; inactive = the rest.

Legend:
[1] = NCI Yeast Anticancer Drug Screen. Data for the rad50 strain (AID 155);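 also: 0% = growth of vehicle-only cultures of the same strain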; conditions: S. cerevisiae rad50 strain growth inhibition; at 50.0 µM; active compounds read high
In short: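 Cells are treated with compound, grown, and their growth is then scored against vehicle-only cultures of the same repair-deficient yeast strain.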

[2] = NCI Yeast Anticancer Drug Screen. Data for the mec2-1 strain (AID 157); conditions: S. cerevisiae mec2-1 strain, at 50.0 µM, active compounds read high
In short: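 Compounds were applied to mec2-1 yeast cells. Their growth was then compared with that of vehicle-treated cultures to give growth inhibition.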

[3] = NCI Yeast Anticancer Drug Screen. Data for the sgs1 mgt1 strain (AID 161);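 also: 0% = growth of cultures given vehicle only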; conditions: S. cerevisiae sgs1 mgt1 strain, at 50.0 µM, active compounds read high
In short: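 Yeast cells carrying a defined DNA-repair defect were exposed to test compounds. Growth inhibition was measured relative to vehicle-treated controls.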

[4] = NCI Yeast Anticancer Drug Screen. Data for the cln2 rad14 strain (AID 165);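 also: 0% = growth equal to vehicle treated cultures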; conditions: S. cerevisiae cln2 rad14 strain, at 50.0 µM, active compounds read high
In short: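 Strain: cln2 rad14 yeast, altered in cell cycle control and DNA damage repair. Read-out: growth inhibition vs vehicle.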

[5] = NCI Yeast Anticancer Drug Screen. Data for the bub3 strain (AID 167); conditions: S. cerevisiae bub3 mutant strain, at 50.0 µM, active compounds read high
In short: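 Part of a panel of yeast mutants defective in DNA damage repair or cell cycle regulation. Each strain is grown with compound, and inhibition is calculated relative to solvent-treated cultures.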

[6] = NCI Yeast Anticancer Drug Screen. Data for the mlh1 rad18 strain (AID 175); conditions: S. cerevisiae mlh1 rad18 strain growth inhibition; at 50.0 µM; active compounds read high
In short: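 A repair-deficient yeast strain is exposed to test compound, and growth is scored relative to vehicle-treated controls.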

Measured: growth inhibition

COc1cc2c(C)nc3c4cc5c(cc4ccc3c2cc1OC)OCO5
inactive: [1] -12.4% | [2] 8.2% | [3] 18.2% | [4] -41.9% | [5] 40.2% | [6] 1%

CCCSc1nnc(SCCC)c2[nH]cnc12
inactive: [1] 0.85% | [2] -5.45% | [3] 0.95% | [4] -22.3% | [5] 2.4% | [6] -8.7%

On1c(-c2ccccc2)c(-c2c(-c3ccccc3)n(O)c3ccccc23)c2ccccc21
inactive: [1] 0% | [2] 6.45% | [3] -4.9% | [4] -24.2% | [5] -7.6% | [6] 15.8%

N#CCCN1C(=O)C2(CCC#N)CCCCC2(O)N=C1c1ccccc1 (stereo not given)
inactive: [1] -7.35% | [2] 6.15% | [3] 16.5% | [4] -0.5% | [5] 15.2% | [6] 7.7%

CCN(CC)C(=N)N
inactive: [1] -11.6% | [2] -1.55% | [3] -27.2% | [4] -34.2% | [5] -22% | [6] -14.4%

COc1ccc2c(c1OC)C(=O)C2
inactive: [1] -21.1% | [2] 12.1% | [3] -20.9% | [4] 9% | [5] -16.8% | [6] -2.35%

CC(=O)NNC(=S)/N=C/c1c(C)[nH]n(-c2ccccc2)c1=O
inactive: [1] 4.6% | [2] -7.95% | [3] -22.1% | [4] 2.65% | [5] -6.85% | [6] 17.6%

Cc1c([N+](=O)[O-])cc(C(C)(C)C)c(OC(=O)Nc2ccc(Cl)cc2)c1[N+](=O)[O-]
inactive: [1] 41.4% | [2] 63.7% | [3] 65.7% | [4] 52.2% | [5] 27.6% | [6] 69%

O=C(O)/C(Cl)=C(\Cl)C(=O)NC1C2CC3CC(C2)CC1C3 (stereo not given)
inactive: [1] 14.4% | [2] 10.3% | [3] 13.8% | [4] 28.8% | [5] 3.6% | [6] 19.6%

CC(=O)CC(=O)Nc1ccc(Cl)cc1
inactive: [1] -2.75% | [2] -27.9% | [3] 12.2% | [4] 3.85% | [5] -5.55% | [6] 8.45%

COc1ccc(C23OCN(c4ccccc4)C2(c2ccc(OC)cc2)c2ccccc2N3C)cc1 (stereo not given)
inactive: [1] 4.15% | [2] -6.85% | [3] -25.4% | [4] -0.25% | [5] -2.25% | [6] 11.3%

O=c1/c(=C/c2ccc3c(c2)OCO3)sc2nnc(-c3ccco3)n12
inactive: [1] 1.85% | [2] -30.1% | [3] 17.9% | [4] 20.6% | [5] -19.9% | [6] -3.35%

CN(C)c1nc2nccnc2c(=O)[nH]1
inactive: [1] 11.4% | [2] -1.75% | [3] -11.2% | [4] -52.5% | [5] 6.45% | [6] -14.3%

CC(=O)C(N)C(C)C (stereo not given)
inactive: [1] 5.4% | [2] -3.7% | [3] 19.2% | [4] 7.9% | [5] 1.65% | [6] 7.95%

CCc1ccccc1NC(=O)C(=O)C(C(=O)c1ccc(OC)cc1)c1ccc(OC)cc1 (stereo not given)
inactive: [1] 19% | [2] 11.9% | [3] 5.4% | [4] 16.4% | [5] 4.45% | [6] 9.05%

COc1ccc(CNc2ccccc2C(=O)O)cc1OC
inactive: [1] 11.2% | [2] 2.8% | [3] -1.95% | [4] 31.4% | [5] 32.8% | [6] 8.65%

C1CCCCCC2=C(CCCC1)CCCO2
inactive: [1] 7.4% | [2] -7.5% | [3] 2.35% | [4] -19.3% | [5] 10.2% | [6] 0.2%

CC/C(C)=N\NC(=O)CC(=O)N/N=C(/C)CC
inactive: [1] -8.35% | [2] 1.45% | [3] -7% | [4] -61.6% | [5] -4% | [6] -17.1%

O=C(O)COc1c(Cl)cc(Cl)c2cccnc12
inactive: [1] 28.9% | [2] -3.85% | [3] -15.7% | [4] -16.9% | [5] -63.2% | [6] -4.45%

COC(=O)[C@]1(C)CCC[C@]2(C)C3=C[C@@H](O)[C@@]4(C(C)C)O[C@H]4[C@]3(O)CC[C@@H]12
inactive: [1] -17.9% | [2] -29.3% | [3] -9.15% | [4] -2.7% | [5] -8.25% | [6] -26.6%
